According to PubChem BioAssay AID1021 (Emory University Molecular Libraries Screening Center, 2008):
About 2,100 (0.95%) of roughly 220,000 compounds were called active. The sample holds actives, similar compounds and a random draw of the others, so the mix is not that of the screen. Unmarked numbers belong to inactive results.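 Rule for the calls: active = compounds that cut the binding signal by more than half at the single screening dose; inactive = the rest.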

Target: Induced myeloid leukemia cell differentiation protein Mcl-1 (Homo sapiens) (UniProt Q07820)
Sequence (Q07820 whole entry, looked up): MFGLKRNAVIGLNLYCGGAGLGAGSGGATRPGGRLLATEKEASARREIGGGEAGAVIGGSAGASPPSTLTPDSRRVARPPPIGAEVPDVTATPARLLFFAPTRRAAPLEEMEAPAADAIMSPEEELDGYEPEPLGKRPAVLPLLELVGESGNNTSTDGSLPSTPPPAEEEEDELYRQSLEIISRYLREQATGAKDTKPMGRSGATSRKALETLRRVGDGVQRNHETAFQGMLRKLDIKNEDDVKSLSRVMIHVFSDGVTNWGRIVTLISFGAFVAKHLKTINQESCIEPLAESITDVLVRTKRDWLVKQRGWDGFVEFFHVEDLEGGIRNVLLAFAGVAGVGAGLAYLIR
Test: Mcl-1/Bid binding inhibitors, primary screen, biochemical, TR-FRET, 1536-well (AID 1021);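 note: His-tagged Mcl-1 with europium anti-His antibody binding Bid BH3 peptide; 0% = Mcl-1 plus peptide wells and 100% = peptide-only wells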
Conditions: TR-FRET Mcl-1/Bid-Dy647 peptide binding, at 21.7 µM, active compounds read high

Row | Compound | inhibition
1 | Oc1c(Cl)cc(Cl)c(Cl)c1Cc1c(O)c(Cl)cc(Cl)c1Cl | 100% (active)
2 | O=S(=O)(/N=C(/Nc1ccccn1)c1ccccc1)c1ccc(Cl)cc1 | -22.6%
3 | COc1ccc2c(c1)C(C)=CC(C)(C)N2C(=O)Nc1ccccc1 | -36.6%
4 | O=S(=O)(c1ccc(-c2ccccc2)cc1)N1CCCC1 | -19.2%
5 | COc1ccccc1C(=O)NNC(=O)c1ccc(NC(=O)c2ccccc2)cc1 | -23.3%
6 | O=C(O)CCc1cccnc1 | -29.9%
7 | O=[N+]([O-])c1cc(Br)c(O)c(/C=N/Nc2nc3ccccc3s2)c1 | 85.8% (active)
8 | Cc1nn(C)c(C)c1Sc1ccccc1N | -33.5%
9 | COc1ccc(C(=O)OCC(=O)NCC2CCCO2)cc1[N+](=O)[O-] (configuration not stated) | -15.9%
10 | O=S(=O)(c1cccc(-c2nnc3n2CCCCC3)c1)N1CCOCC1 | -26.9%
11 | O=C1NNC(c2ccccc2)=N/C1=C\c1ccc(Cl)cc1 | -13.5%
12 | CS(=O)(=O)c1ccc2nc(NC(=O)C3CCCCC3)sc2c1 | -11%
13 | CCOC(=O)Nc1ccc2c(c1)N(C(=O)CCN1CCN(CCO)CC1)c1ccccc1CC2 | 51.3% (active)
14 | Cc1ccc(COc2ccc(C(=O)NN)cc2)cc1 | 67.1% (active)
15 | CC(C)CC(=O)NC(=S)NNC(=O)c1cccc([N+](=O)[O-])c1 | -73.3%
16 | O=C(Nc1cccnc1)c1cc2cc(Br)ccc2oc1=O | 59.5% (active)
17 | CCn1cc(C(=O)NCc2ccc3c(c2)OCO3)c2cc(OC)c(OC)cc2c1=O | 38.8%
18 | O=C(NNc1ccccc1Cl)C(O)(c1cccc(C(F)(F)F)c1)c1cccc(C(F)(F)F)c1 | 3.27%
19 | COc1cc(C(=S)N2CCOCC2)ccc1O | -30.2%
20 | Cc1cccn2c(CN(C)C3CCCc4ccccc43)c(C(=O)N3CCOCC3)nc12 (configuration not stated) | 54.6% (active)
21 | Cc1cc(=O)oc2c(C(=O)c3ccccc3)c(OCC(N)=O)ccc12 | -15.3%
22 | CC1(C)CC(=O)C(C=NCCN2CCN(C(=S)Nc3cccc(Cl)c3)CC2)=C(O)C1 | -49.6%
23 | CC1=CC2=NC(=O)CC(C)(C(=O)N(CC(=O)NC(C)(C)C)Cc3ccccc3)N2C=C1 (configuration not stated) | -15.8%
24 | CC(Sc1nc(-c2ccccc2)cc(C(F)(F)F)n1)C(=O)Nc1ccc2c(c1)OCO2 (configuration not stated) | -32.5%
25 | Fc1ccc(NC(=S)N2CCc3[nH]c4ccccc4c3C2)cc1 | -6.12%
26 | Cc1cc(N2CCN(c3ccccc3)CC2)nc(N2CCOCC2)n1 | -98.4%
27 | Cc1c(C(=O)Nc2ccccc2)sc2nc3n(c(=O)c12)CCCCC3 | -9.14%
